# “And” between values parts separate entries of the source, which are not always exact repeats. Identical values can stand only once.
# Molecular target: Solute carrier family 2, facilitated glucose transporter member 1 (Homo sapiens) (UniProt P11166)
# Experiment: ST_JUDE_LEISH: Cytotoxicity at 2uM final concentration against transgenic Leishmania Mexicana promastigotes LmGLUT1 that are glucose transport deficient and complemented with the human glucose transporter GLUT1. Activity is measured by DNA content using SYBR green in vitro
# Assay type: functional
# Solute carrier family 2, facilitated glucose transporter member 1 (Homo sapiens), sequence (P11166 whole entry): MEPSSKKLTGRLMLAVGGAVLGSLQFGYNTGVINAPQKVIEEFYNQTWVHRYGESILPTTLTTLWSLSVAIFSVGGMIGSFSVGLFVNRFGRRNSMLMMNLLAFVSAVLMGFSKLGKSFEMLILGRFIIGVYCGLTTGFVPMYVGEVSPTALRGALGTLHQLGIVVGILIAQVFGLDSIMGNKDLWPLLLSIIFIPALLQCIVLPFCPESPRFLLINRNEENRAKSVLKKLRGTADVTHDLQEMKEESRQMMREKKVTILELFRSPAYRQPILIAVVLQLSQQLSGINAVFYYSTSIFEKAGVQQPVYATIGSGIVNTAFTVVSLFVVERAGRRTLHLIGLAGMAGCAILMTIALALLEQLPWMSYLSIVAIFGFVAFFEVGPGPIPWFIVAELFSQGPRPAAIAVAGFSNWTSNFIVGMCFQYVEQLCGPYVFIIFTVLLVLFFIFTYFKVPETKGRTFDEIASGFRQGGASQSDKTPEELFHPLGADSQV
row,SMILES,inhibition
1,CC(C)CNCc1ccc(-c2cccc(CN(C(=O)Nc3ccccc3)C3CCN(Cc4ccccc4)CC3)c2)cc1,0.61%
2,CC[C@H]1CN2CC[C@H]1C[C@H]2[C@H](O)c1cc(-c2ccc(OC(F)(F)F)cc2)nc2ccc(OC)cc12,4.51%
3,O=C(/C=C/c1c(Cl)cccc1Cl)NC1CCC(CN2C3CCC2CC(c2c[nH]c4ccccc24)C3)CC1 (centres undefined),2.07%
4,Cc1[nH]c2ccccc2c1C1=CCN(CCCCC23CCCc4cccc(c42)NC3=O)CC1 (centres undefined),2.64%
5,O=C(/C=C/c1ccc(Cl)c(Cl)c1)Nc1cccc(CN2CCC(c3c[nH]c4ccccc34)CC2)c1,8.01%
6,Cc1cc(C2CCCCN2C)ccc1-c1ccc(C(=O)N2CCc3cc4c(cc32)C2(CCN(C)CC2)CO4)cc1 (centres undefined),3.41%
7,COC(=O)c1ccc(CC(C)NCC(O)c2cccc(OCc3ccccc3)c2)cc1 (centres undefined),7.34%
8,CC(=O)N(Cc1ccc(-c2ccc(CNCCc3ccccc3)cc2)cc1)C1CCN(Cc2ccccc2)CC1,1.67%
9,CN(c1ccnc(Nc2ccc(CS(C)(=O)=O)cc2)n1)C1CCN(Cc2ccccc2)CC1,2.04%
10,Cc1[nH]c2cc(Cl)ccc2c1C1=CCN(CCCCC2(C)C(=O)Nc3ccccc32)CC1 (centres undefined),2.01%
11,O=C(Nc1cc(C(F)(F)F)cc(C(F)(F)F)c1)c1cc(Cl)ccc1O,7.09%
12,Cc1cc(NC(=O)[C@H](CC(C)C)Nc2ccc(C#N)c3ccccc23)ccc1F,0.56%
13,CCN1CC=C(c2c[nH]c3ccccc23)CC1,0.74%
14,Oc1ccccc1CNCC(O)c1cc(C(F)(F)F)cc(C(F)(F)F)c1 (centres undefined),6.65%
15,O=C(/C=C/c1ccc(Cl)c(Cl)c1)NC1CCC(CN2CCC(c3c[nH]c4ccccc34)C(O)C2)CC1 (centres undefined),5.68%
16,O=C(NCCC1CCN(CCc2c[nH]c3ccccc23)CC1)Nc1ccc(Cl)c(Cl)c1,3.67%
17,O=C(/C=C/c1ccc(Cl)c(Cl)c1)NC1CCC(CN2CCC(c3c[nH]c4cc(O)ccc34)CC2)CC1 (centres undefined),3.03%
18,O=C(/C=C/c1cc(C(F)(F)F)ccc1F)NC1CCC(CN2CCC(c3c[nH]c4ccccc34)CC2)CC1 (centres undefined),6.52%
19,CN1CC(c2ccc(Cl)c(Cl)c2)OC1=N (centres undefined),-0.53%
20,CCCc1c(C(=O)NC2CCC(CN3CCC(c4c[nH]c5ccccc45)CC3)CC2)cnn1-c1c(Cl)cc(Cl)cc1Cl (centres undefined),4.74%

row,SMILES,inhibition
1,COC(=O)c1ccc(CC(C)NCC(O)c2ccccc2Cl)cc1 (centres undefined),0.96%
2,CC[C@H]1CN2CC[C@@H]1C[C@H]2[C@H](O)c1cc(N2CCSCC2)nc2ccc(OC)cc12,3.55%
3,COc1cc(C(=O)NC2CCC(CN3CCC(c4c[nH]c5ccccc45)CC3)CC2)cc(Cl)n1 (centres undefined),1.3%
4,OC(CNC12CC3CC(CC(C3)C1)C2)c1cccc(C(F)(F)F)c1 (centres undefined),-1.52%
5,COc1cc2c(c(OC)c1OC)C[C@H]1c3c(cc4c(c3-2)OCO4)CCN1C,-0.22%
6,O=C(c1ccccc1)C1CC1CN1CC=C(c2c[nH]c3ccccc23)CC1 (centres undefined),2.08%
7,CC(C)CNCc1cccc(-c2cccc(CN(C(=O)c3cccs3)C3CCN(Cc4ccccc4)CC3)c2)c1,11.3%
8,CCCCCCCc1cc(=O)c2ccccc2[nH]1,12.7%
9,CCCCC/C=C/C(=O)NC1CCC(CN2CCC(c3c[nH]c4ccccc34)CC2)CC1 (centres undefined),2.84%
10,COC(=O)/C=C/c1ccc(CC(C)NCC(O)c2cccc(Cl)c2)cc1 (centres undefined),-0.32%
11,O=C(/C=C/c1cc(C(F)(F)F)ccc1F)N1CCC(CN2CCC(c3c[nH]c4ccccc34)CC2)CC1,1.52%
12,COCCNCc1ccc(-c2ccc(CN(C(=O)Nc3ccccc3)C3CCN(Cc4ccccc4)CC3)cc2)cc1,7.17%
13,O=C(NC1CCC(CN2CCC(c3c[nH]c4ccccc34)CC2)CC1)c1cc2ccccc2s1 (centres undefined),-1.97% and 2.46%
14,CCOC(=O)c1c(C)n(C2CCCCCC2)c2cc(Br)c(O)cc12,2.52%
15,CC(=O)N(Cc1cccc(-c2ccc(CNCCc3ccccc3)cc2)c1)C1CCN(Cc2ccccc2)CC1,4.3%
16,O=C(/C=C/c1ccc(Cl)c(Cl)c1)N1CCC(CN2CCC(c3c[nH]c4ccc(O)cc34)CC2)CC1,1.04%
17,Cc1ccc2c(C3=CCN(CCCCC4(C)C(=O)Nc5ccccc54)CC3)c(C)[nH]c2c1 (centres undefined),0.29%
18,CCC1(C)CC(CCNCc2ccccc2O)(c2ccc(F)cc2)CCO1 (centres undefined),0.23%
19,NC(=O)c1ccc2[nH]cc(C3CCN(CC4CCC(NC(=O)/C=C/c5ccc(Cl)c(Cl)c5)CC4)CC3)c2c1 (centres undefined),-3.07% and 2.76%
